# Data: PubChem BioAssay (NCATS)
# A number with no mark means an inactive call. For part of these data: Results with a measured potency or affinity are listed apart. Active and inactive are the calls of the source. How the calls were made is not given here.
# Legend:
# [1] = Ebola virus entry assay, green fluorescence channel
# [2] = Ebola virus entry assay, blue channel fluorescence
# [3] = Ebola virus entry assay, ratio channel
# [4] = Ebola virus entry assay, green channel fluorescence
# [5] = Ebola virus entry assay, reporter ratio channel; Channel type: primary
# [6] = Ebola virus entry assay, blue channel (ratio component)
# Wherever efficacy is given: 0% is about no effect.
Structure (SMILES),efficacy [1] [%],outcome [2],outcome [3],outcome [4],AC50 [5],outcome [6],outcome [5]
CN1[C@@H]2CC[C@H]1CC(OC(=O)c1c[nH]c3ccccc13)C2 (some centres not stated),45,inactive,inactive,inactive,39.8 µM (active),inactive,–
CC[N+](CC)(CC(=O)Nc1c(C)cccc1C)Cc1ccccc1,-14.7,inactive,inactive,inactive,–,inactive,inactive
CCOC(=O)NNc1nncc2ccccc12,-15.2,inactive,inactive,inactive,–,inactive,inactive
CCNC(=O)NCc1cccc(Cl)c1,7,inactive,inactive,inactive,–,inactive,inactive
CNC(=O)c1c(I)c(NC(=O)CCCCC(=O)Nc2c(I)c(C(=O)O)c(I)c(C(=O)NC)c2I)c(I)c(C(=O)O)c1I,-24,inactive,inactive,inactive,–,inactive,inactive
CC(=O)Nc1ccc(OCCOCCOc2ccc(NC(C)=O)cc2)cc1,20.2,inactive,inactive,inactive,–,inactive,inactive
C[C@H]1NCc2cc(-c3ccc4c(=O)c(C(=O)O)cn(C5CC5)c4c3OC(F)F)ccc21,-19.7,inactive,inactive,inactive,–,inactive,inactive
O=C(OCC(O)CO)c1ccccc1Nc1ccnc2c(C(F)(F)F)cccc12 (configuration not stated),31.1,inactive,inactive,inactive,–,inactive,inactive
C[C@H](CCC(=O)O)[C@H]1CC[C@H]2[C@@H]3C(=O)C[C@@H]4CC(=O)CC[C@]4(C)[C@H]3CC(=O)[C@]12C,-7.14,inactive,inactive,inactive,–,inactive,inactive
CC(=O)N1CCN(c2ccc(O)cc2)CC1,19.8,inactive,inactive,inactive,–,inactive,inactive
c1ccc2[nH]c(-c3cscn3)nc2c1,-29.7,inactive,inactive,inactive,–,inactive,inactive
CC(C)Cn1cnc2c1c(=O)n(C)c(=O)n2C,-27.1,inactive,inactive,inactive,–,inactive,inactive
Nc1nc(=O)n([C@@H]2O[C@H](CO)[C@@H](O)[C@@H]2F)cc1I,-12.8,inactive,inactive,inactive,–,inactive,inactive
CCCNC(C)(C)COC(=O)c1ccccc1,-21,inactive,inactive,inactive,–,inactive,inactive
Oc1ccc(C(O)CNCCCCCCNCC(O)c2ccc(O)c(O)c2)cc1O (configuration not stated),16,inactive,inactive,inactive,44.7 µM (active),inactive,–
CCN(CC)CC1CCCCN1CC(=O)N1c2ccccc2C(=O)Nc2cccnc21 (configuration not stated),31.3,inactive,inactive,inactive,–,inactive,inactive
Cc1cccc(C)c1NC(=O)CN1CCCC1,18.6,inactive,inactive,inactive,–,inactive,inactive
CN(C)C(=O)Oc1cccc([N+](C)(C)C)c1,-10.1,inactive,inactive,inactive,–,inactive,inactive
CCCCOc1ccc(CC(=O)NO)cc1,-9.53,inactive,inactive,inactive,–,inactive,inactive
CCCCCCCC/C=C\CCCCCCCCN,12.8,inactive,inactive,inactive,–,inactive,inactive
FC(F)(F)C(Cl)Br (configuration not stated),31.6,inactive,inactive,inactive,–,inactive,inactive
Cc1ccc2nc(N)[nH]c(=O)c2c1Sc1ccncc1,17.5,inactive,inactive,inactive,–,inactive,inactive
O=C(O)COC(=O)Cc1ccccc1Nc1c(Cl)cccc1Cl,31.8,inactive,inactive,inactive,–,inactive,inactive
OCC(O)CS (configuration not stated),-11.9,inactive,inactive,inactive,–,inactive,inactive
CC(=C(CCOC(=O)C(C)C)SSC(CCOC(=O)C(C)C)=C(C)N(C=O)Cc1cnc(C)nc1N)N(C=O)Cc1cnc(C)nc1N,-18,inactive,inactive,inactive,–,inactive,inactive
CCCCC1(COC(=O)CCC(=O)O)C(=O)N(c2ccccc2)N(c2ccccc2)C1=O,-12.3,inactive,inactive,inactive,–,inactive,inactive

Structure (SMILES),efficacy [1] [%],outcome [2],outcome [3],outcome [4],AC50 [5],outcome [6],outcome [5]
O=C(O)c1ccc(OCCCOc2ccc(C(=O)O)cc2)cc1,11.3,inactive,inactive,inactive,–,inactive,inactive
O=C(CCN1CCN(CCO)CC1)N1c2ccccc2Sc2ccc(C(F)(F)F)cc21,14.8,inactive,inactive,inactive,–,inactive,inactive
C[C@@H](O)[C@H]1C(=O)N2C(C(=O)O)=C([C@H]3CCCO3)S[C@H]12,-19.1,inactive,inactive,inactive,–,inactive,inactive
N[C@H](Cc1c[nH]c2ccccc12)C(=O)O,29.9,inactive,inactive,inactive,–,inactive,inactive
CC1=CC(=O)c2ccccc2C1=O,12.6,inactive,inactive,inactive,–,inactive,inactive
COCc1c(C(C)C)nc(C(C)C)c(/C=C/[C@@H](O)C[C@@H](O)CC(=O)O)c1-c1ccc(F)cc1,9.5,inactive,inactive,inactive,–,inactive,inactive
Nc1ccc(C(=O)NCC(=O)O)cc1,34,inactive,inactive,inactive,–,inactive,inactive
C#C[C@]1(OC(C)=O)CC[C@H]2[C@@H]3CCC4=C[C@@H](OC(C)=O)CC[C@@H]4[C@H]3CC[C@@]21C,-36.9,inactive,inactive,inactive,–,inactive,inactive
CC(=O)Oc1ccc(C(=C2CCCCC2)c2ccc(OC(C)=O)cc2)cc1,-12.6,inactive,inactive,inactive,–,inactive,inactive
NCC(=O)O,13.7,inactive,inactive,inactive,–,inactive,inactive
CN(C)CC[C@@H](c1ccc(Cl)cc1)c1ccccn1,-31.3,inactive,inactive,inactive,–,inactive,inactive
O=C(O)CCNC(=O)c1ccccc1,-15.3,inactive,inactive,inactive,–,inactive,inactive
CN1CCN(c2c(F)cc3c(=O)c(C(=O)O)cn(CCF)c3c2F)CC1,-28.9,inactive,inactive,inactive,–,inactive,inactive
CC1(C)CCC(C)(C)c2cc(NC(=O)c3ccc(C(=O)O)cc3)ccc21,21.8,inactive,inactive,inactive,–,inactive,inactive
CC(=O)Oc1ccc(C2(c3ccc(OC(C)=O)cc3)Oc3ccccc3NC2=O)cc1,-26.7,inactive,inactive,inactive,–,inactive,inactive
NCCNC(=O)c1ccc(Cl)cn1,-25.1,inactive,inactive,inactive,–,inactive,inactive
CCOC(=O)c1ccc(NC(=O)CN2CCCCC2)cc1,-17.3,inactive,inactive,inactive,–,inactive,inactive
CCOc1c(N2CCOCC2)cnn(C)c1=O,-16.1,inactive,inactive,inactive,–,inactive,inactive
CCC(=O)Oc1ccc2c(c1)CC[C@@H]1[C@@H]2CC[C@@]2(C)[C@H]1C[C@@H](OC(=O)CC)[C@@H]2OC(=O)CC,-23.4,inactive,inactive,inactive,–,inactive,inactive
O=c1[nH]c2cc(C(F)(F)F)c(N3CCOCC3)cc2n(CP(=O)(O)O)c1=O,-34.7,inactive,inactive,inactive,–,inactive,inactive
CCC(=O)Nc1ccc(O)cc1,-18.3,inactive,inactive,inactive,–,inactive,inactive
CCc1oc2ccccc2c1C(=O)c1cc(Br)c(O)c(Br)c1,16.5,inactive,inactive,inactive,–,inactive,inactive
COc1cc(OC)cc(OC)c1,-13.9,inactive,inactive,inactive,–,inactive,inactive
CC(=O)Oc1c(C)c(C)c2c(c1C)CC[C@@](C)(CCC[C@H](C)CCC[C@H](C)CCCC(C)C)O2,-9.77,inactive,inactive,inactive,–,inactive,inactive
Cc1ncc(COP(=O)(O)O)c(C=O)c1O,-34.1,inactive,inactive,inactive,–,inactive,inactive
COc1ccc(OC(=O)N(CC(=O)O)Cc2ccc(OCCc3nc(-c4ccccc4)oc3C)cc2)cc1,-17,inactive,inactive,inactive,–,inactive,inactive
